Screening data: PubChem BioAssay, National Center for Advancing Translational Sciences (NCATS)
pAkt inh: Akt phosphorylation inhibition; Neuro2A IGF-stimulated pAkt S473 HTRF, 20 min; active compounds read low; activity change, % for hits at 50 µM; hit rate 0.32% among 360,000; AID 651550; in the data active means activity change below about -80%; inconclusive means mostly about -51% to -80%; further: on the % scale 0 is the no-effect control and ±100 the full control effect
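Neuro2A cells in DMEM with 0.5% FBS, overnight at 37 deg C, given compound at single 50 µM final, then IGF (6 nM final) for 20 min at 37 deg C. Lysed; phospho-Akt Ser473 by HTRF after 24 h, 665/615 ratio.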
MBNL1-CUG inh: MBNL1-poly(CUG) RNA binding inhibition; Q9NR56; TR-FRET MBNL1-His/biotin-(CUG)12 binding, 665/545 ratio; Potency, µM (titrated, usually from 57.5 µM), inactives show at the highest dose activity change, negative = inhibition, usual class: inhibitors; hit rate 0.036% among 280,000; active means well fitted inhibition curve with a large enough effect in the signal ratio, with a control signal flat, not every such curve was filed as active; inconclusive means small, poorly fitted or top-dose-only effect, or effect the other way, or a change in a side signal; inactive means no such curve, though single readings can be large or run the other way; the % refers to the signal ratio; further: potency means the concentration at half of the fitted maximal effect; on the % scale 0 is the no-effect control and ±100 the full control effect
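Compound titration spanned 92 nM–58 uM against the MBNL1-His/biotin-(CUG)12 complex. After 60 min at room temperature with 5 nM streptavidin-XL665 and 0.055 ng/ul terbium anti-His, ratiometric 665/545 nm emission (Ex 340 nm) normalized to controls.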
Menin MLL FP TR: menin-MLL binding inhibition, Texas Red mutant peptide; O00255; Menin + Texas Red MLL mutant peptide, fluorescence polarization; Potency, µM (highest dose often 61.6 µM), inactives show top-dose FP activity change, negative = inhibition, hits mostly inhibitors; hit rate 0.23% among 270,000; active means well fitted inhibition curve with a large enough effect in the polarisation, with a control signal flat, not every such curve was filed as active; inconclusive means small, poorly fitted or top-dose-only effect, or effect the other way, or a change in a side signal; inactive means no such curve, though single readings can be large or run the other way; the % refers to the polarisation; further: potency means the concentration at half of the fitted maximal effect; % of control where 0% means no effect
Target sequence (O00255 whole entry, looked up): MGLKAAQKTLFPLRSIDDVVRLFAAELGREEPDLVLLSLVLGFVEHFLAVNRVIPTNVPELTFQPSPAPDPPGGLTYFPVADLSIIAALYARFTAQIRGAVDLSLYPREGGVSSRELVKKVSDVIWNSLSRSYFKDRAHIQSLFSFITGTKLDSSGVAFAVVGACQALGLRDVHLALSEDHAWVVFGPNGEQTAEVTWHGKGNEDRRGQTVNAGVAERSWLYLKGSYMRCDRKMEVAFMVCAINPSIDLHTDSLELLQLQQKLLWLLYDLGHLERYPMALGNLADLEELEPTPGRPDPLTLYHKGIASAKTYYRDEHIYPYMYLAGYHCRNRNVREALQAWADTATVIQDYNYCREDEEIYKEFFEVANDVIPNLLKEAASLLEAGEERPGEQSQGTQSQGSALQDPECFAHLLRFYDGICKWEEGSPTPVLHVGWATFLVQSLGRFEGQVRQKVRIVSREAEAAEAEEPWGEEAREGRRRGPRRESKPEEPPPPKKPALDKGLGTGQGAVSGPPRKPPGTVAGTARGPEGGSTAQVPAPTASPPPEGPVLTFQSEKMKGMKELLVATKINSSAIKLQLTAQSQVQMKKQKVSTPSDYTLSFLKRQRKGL
S-ASM inh: blocks human secretory acid sphingomyelinase; hit rate 0.006% among 340,000; placental ASM, HMU-PC fluorogenic substrate, 60 min; AID 504937; Potency, µM (highest dose often 57.5 µM), inactives show at the highest dose activity change, negative = inhibition, hits mostly inhibitors; further: potency means the concentration at half of the fitted maximal effect
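Human placenta-derived ASM enzyme was preincubated with compound for 10 minutes at room temperature, then given fluorogenic substrate HMU-PC0 (9 uM final) for 60 minutes at 37 °C; a pH 10 stop preceded fluorescence reading at Ex 386/Em 447 nm.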
CXXC DNA block: inhibitors of human MLL CXXC domain-DNA interaction | Potency, µM (series often up to 115 µM), without a hit: at the highest dose activity change, negative = inhibition, most hits filed as inhibitors | Q03164 | AID 2662 | hit rate 0.037% among 290,000 | MLL-CXXC / FITC-HOXA9 DNA fluorescence polarization; active means well fitted inhibition curve with a large enough effect in the polarisation, with a control signal flat, not every such curve was filed as active; inconclusive means small, poorly fitted or top-dose-only effect, or effect the other way, or a change in a side signal; inactive means no such curve, though single readings can be large or run the other way; the % refers to the polarisation; further: potency means the concentration at half of the fitted maximal effect
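Purified MLL-CXXC (added from a 7 uM solution) was preincubated 5 min at ambient with pinned compounds in 50 mM Tris-HCl pH 7.5, 50 mM NaCl, 1 mM DTT, 0.05% BSA. Fluorescein-labeled HOX-A9 DNA (50 nM solution) followed, 30 min, then polarization read.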
Menin MLL FP FL: menin-MLL binding inhibition, fluorescein peptide; Fluorescence polarization, fluorescein-MLL peptide displacement from menin; FP activity change, % at 61.4 µM; 290,000 tested, under 10 active; AID 1766; active means well fitted curve in the direction sought with a large enough effect in the polarisation, not every such curve was filed as active; inconclusive means small, poorly fitted or top-dose-only effect, or effect the other way, or a change in a side signal; inactive means no such curve, though single readings can be large or run the other way; the % refers to the polarisation; further: % of control where 0% means no effect
MLL CXXC Fl: MLL CXXC-DNA interaction inhibition, fluorescein FP; shares compounds with CXXC DNA block; Potency, µM (series often up to 345 µM), for inactives: at the top dose activity change, negative = inhibition, usual class: inhibitors; AID 624160; MLL CXXC-DNA binding, fluorescein FP; hit rate 70% among 200; further: potency means the concentration at half of the fitted maximal effect; nearly all actives have a fitted effect of over 80% in size
MLL CXXC FP-TR: disrupts human MLL CXXC domain binding to DNA, Texas Red; hit rate 40% among 200; Potency, µM (titrated, usually from 345 µM), without a hit: at the top dose activity change, negative = inhibition, actives largely listed as inhibitors; shares compounds with CXXC DNA block; MLL CXXC-DNA binding, Texas Red fluorescence polarization; further: potency means the concentration at half of the fitted maximal effect; on the % scale 0 is the no-effect control and ±100 the full control effect; nearly all actives have a fitted effect of over 75% in size
MLL CXXC HTRF: inhibitors of human MLL CXXC domain-DNA interaction, HTRF format; MLL CXXC-DNA binding, HTRF, biochemical; shares compounds with CXXC DNA block; hit rate 30% among 210; Potency, µM (titrated, usually from 172 µM), without a hit: at the highest dose activity change, negative = inhibition, usual class: inhibitors; further: on the % scale 0 is the no-effect control and ±100 the full control effect; nearly all actives have a fitted effect of over 80% in size
Active calls of the source: *; i = inactive; ? = inconclusive; nt = no result shown. Only some compounds are listed: those with a hit (about 0.45% of all), similar ones and a draw of the others. Unless noted, the call rests on the fitted dose curve; in most records, active means well fitted inhibition curve with a large enough effect; inconclusive means small, poorly fitted or top-dose-only effect; inactive means no such curve, though single readings can be large or run the other way.

SMILES	pAkt inh	MBNL1-CUG inh	Menin MLL FP TR	S-ASM inh	CXXC DNA block	Menin MLL FP FL	MLL CXXC Fl	MLL CXXC FP-TR	MLL CXXC HTRF
O=C(c1cccs1)N1CCC(C(=O)N2CCN(Cc3ccc4c(c3)OCO4)CC2)CC1	i	4%	-16%	2%	2%	1	nt	nt	nt
Cc1c2ccccc2cc(Cc2ccccc2)[n+]1C	i	?	-1%	-2%	4%	1	nt	nt	nt
O=c1ccc2[n+]([O-])c3ccc(O)cc3oc-2c1	i	nt	nt	-2%	35µM*	?	?	2.2µM*	?
Nc1nc2c(s1)CCc1c-2cnn1-c1ccccc1	i	?	-18%	3%	32µM*	-1	?	?	31µM*
CN1CCCc2cc3c(C(F)(F)F)cc(=O)oc3nc21	i	19%	-2%	i	28µM*	?	45µM*	-16%	22%
CCCCCCCNc1cccc(C)c1	i	-7%	nt	2%	-3%	3	nt	nt	nt
C=CCOC(=O)C(=O)/C=C/c1csc2ccccc12	i	-5%	?	-8%	?	?	6%	?	-12%
COC(=O)C1CSC(C)(C)C(=O)N1 (stereo not drawn)	i	-5%	16%	4%	2%	5	nt	nt	nt
Cc1nn(C)c(C)c1CN(C)C(=O)C1c2ccccc2Oc2ccccc21	i	-5%	-1%	2%	32µM*	-1	126µM*	?	-1%
Cc1cc(-c2ccccc2)c2c3c(c(-c4ccccc4)n2n1)c(=O)n(C)c(=O)n3C	i	-3%	4%	0%	50µM*	?	-43%	16%	9%
O=C(O)CCN1C(=O)/C(=C\c2ccc(-c3nc4ccccc4s3)o2)SC1=S	i	3%	28%	-11%	?	?	71µM*	50µM*	24µM*
O=C1OC(/C(=C\Nc2ccc(F)cc2F)[N+](=O)[O-])c2ccccc21 (stereo not drawn)	i	-3%	-6%	-1%	?	1	6%	126µM*	-3%
CC(C)(C)c1ccc(OCC(O)CN2CCN(C(=O)c3ccccc3)CC2)cc1 (stereo not drawn)	i	?	?	-2%	-13%	0	nt	nt	nt
O=C(O)CCN1C(=O)/C(=C\c2ccncc2)SC1=S	i	10%	28%	3%	35µM*	2	nt	nt	12%
CCCn1c(N)c(C(=O)CSc2nc3ccccc3n2CCC#N)c(=O)n(C)c1=O	i	9%	11%	0%	6%	0	nt	nt	nt
CC(=O)C1(O)Cc2c(O)c3c(c(O)c2C(OC2CC(N)C(O)C(C)O2)C1)C(=O)c1c(O)cccc1C3=O (stereo not drawn)	nt	nt	?	nt	?	?	4.5µM*	20µM*	270%
O=C(NCCNc1ccc([N+](=O)[O-])cc1)c1cc(F)c(F)cc1Cl	i	nt	nt	-13%	nt	nt	nt	nt	nt
COc1ccc(C2=Nn3c(nnc3-c3ccc(OC)cc3)SC2)cc1	i	1%	-12%	-19%	-6%	8	nt	nt	nt
O=C1c2ccsc2SCCN1Cc1ccc(F)cc1	i	2%	-16%	2%	-4%	2	nt	nt	nt
O=C1/C(=C\c2cccnc2)CCc2ccccc21	nt	5%	-5%	2%	?	5	?	-15%	28%
